In all, about 310,000 compounds went through this assay and about 410 (0.13%) were called active. About 2% were inconclusive and are not listed. The list is a sample of the results. Entries with a potency or affinity are not part of this list. Values without a mark were called inactive. No rule for the calls is given here.
assay: RSV antiviral activity via CPE protection, HEp-2 cells, primary 10 µM value included (AID 2391); details: RSV-induced CPE inhibition, at 10 µM, hits give high values

Going from `CCOc1ccc(C2=C/C(=C/c3cccnc3)C(=O)O2)cc1` to `CCC(=O)NC(=S)Nc1ccc2oc(-c3ccc(OC)cc3)nc2c1`, the CPE inhibition falls from 1.93% to -0.44%.

Compared with `COc1ccc(OC)c(CCNC(=O)CN2C(=O)CCSc3ccccc32)c1`, `CCN(c1ccccc1)S(=O)(=O)c1ccc(OC)c(NC(=O)Cc2ccc(OC)c(OC)c2)c1` is higher in CPE inhibition: -3.24% for the first, 8.13% for the second.

Compared with `Cc1ccc2[nH]c(-c3cccc(F)c3)cc(=O)c2c1`, `Cc1ccc2nc(-c3cccc(N)c3)[nH]c2c1` is higher in CPE inhibition: -0.29% for the first, 2.27% for the second.

Going from `Cc1cccc(-c2nc(CS(=O)CC(=O)NCCc3ccccc3)c(C)o2)c1` (stereo not given) to `Cc1ccc(CS(=O)Cc2ccc(C(=O)NCC(C)c3ccccc3)o2)cc1` (stereo not given), the CPE inhibition rises from 0.05% to 1.69%.

Compared with `COCc1[nH]nc2c1C1(C(=O)N(C)c3ccccc31)C(C#N)=C(N)O2` (stereo not given), `O=C1c2ccccc2C(=O)N1CCc1csc(-c2ccc(F)cc2)n1` is lower in CPE inhibition: 2.9% for the first, 2.17% for the second.

Going from `O=C1c2ccccc2C(=O)N1CCc1csc(-c2ccccc2)n1` to `O=C(O)c1ccc(-c2nc(-c3ccccc3Cl)cs2)cc1`, the CPE inhibition rises from 3.44% to 15.1%.

Going from `CCSc1nc(O)cc(=O)n1-c1ccc(OC)cc1` to `Cc1cc(C(=O)COC(=O)c2ccc[nH]c2=O)c(C)n1-c1ccc(F)cc1`, the CPE inhibition rises from -0.46% to 2.01%.

First: CC(NC(=O)c1nn(C)c(=O)c2ccccc12)c1ccc(F)cc1 (stereo not given)
Second: CCN(c1ccccc1)S(=O)(=O)c1ccc(OC)c(NC(=O)Cc2ccc(F)cc2)c1
The CPE inhibition of the first is lower: 1.39% for the first, 13.4% for the second.

Compared with `O=C(/C=C/c1cccs1)Nc1sc2c(c1C(=O)O)CCCC2`, `O=C(/C=C/c1ccco1)Nc1sc2c(c1C(=O)O)CCC2` is lower in CPE inhibition: 16.6% for the first, 3.96% for the second.

First: O=C(O)CCC(=O)Nc1sc2c(c1C(=O)NCc1ccccc1)CCCC2
Second: O=C(Nc1sc2c(c1C(=O)O)CCCCC2)c1ccccc1
The CPE inhibition of the first is lower: 1.43% for the first, 2.56% for the second.

Compared with `Cn1cnnc1Sc1cc(N2CCN(S(=O)(=O)c3ccccc3)CC2)ccc1[N+](=O)[O-]`, `Cc1ccc(S(=O)(=O)N2CCN(c3ccc([N+](=O)[O-])c(Sc4nncn4C)c3)CC2)cc1` is lower in CPE inhibition: 2.72% for the first, 2% for the second.

Going from `Cc1ccc(C(=O)COC(=O)c2ccncc2)cc1[N+](=O)[O-]` to `Cc1ccc(CN(C)C(=O)COC(=O)CSc2ccc(C(N)=O)cc2[N+](=O)[O-])cc1`, the CPE inhibition falls from 1.18% to -0.57%.

First: CCCCCCCN1C/C=C\C(c2ccc(OC)cc2)N(Cc2ccc(F)cc2)C(=O)[C@H]1Cc1ccccc1 (stereo not given in full)
Second: COc1ccc(NC(=O)Nc2cc3oc4ccccc4c3cc2OC)cc1
The CPE inhibition of the first is lower: 0.33% for the first, 9.45% for the second.

First: CCN(CC(=O)NCc1ccccn1)S(=O)(=O)c1cc(Cl)ccc1Cl
Second: CCOc1ccc(S(=O)(=O)N(C)CC(=O)NCc2ccccn2)cc1Cl
The CPE inhibition of the first is lower: -1.64% for the first, 1.39% for the second.

Going from `Cc1ccc2[nH]c3c(=O)[nH]ncc3c2c1` to `Cc1ccc(-c2[nH]c3cc(C(=O)NCCCn4ccnc4)ccc3c(=O)c2O)cc1`, the CPE inhibition rises from -1.42% to 1.07%.

First: CC(C)(C)NC(=O)C1CN(S(=O)(=O)c2ccccc2)CCN1S(=O)(=O)c1ccccc1 (stereo not given)
Second: CCNC(=O)C1CN(S(=O)(=O)c2ccccc2)CCN1S(=O)(=O)c1ccccc1 (stereo not given)
The CPE inhibition of the first is higher: 0.62% for the first, -2.71% for the second.

Compared with `CCCCn1c(N)c(N(CC(C)C)C(=O)c2c(CC)noc2C)c(=O)[nH]c1=O`, `CCCCCCC(=O)Nc1c2c(nc3ccccc13)N(C)CC2` is higher in CPE inhibition: -1.37% for the first, 0.9% for the second.

Going from `CNC(=O)COC(=O)c1cc2c(s1)CCCC2` to `C/C(N)=C(/C#N)C(=O)COC(=O)c1cc2c(s1)CCC(C)C2` (stereo not given), the CPE inhibition rises from 1.88% to 5.48%.

Compared with `C/C(N)=C(/C#N)C(=O)COC(=O)c1ccccc1Oc1ccccc1`, `C/C(N)=C(/C#N)C(=O)COC(=O)c1cccc2ccccc12` is higher in CPE inhibition: 2.44% for the first, 4.13% for the second.

Compared with `Cc1cc(C(=O)OCC(N)=O)c(C)n1-c1ccccc1`, `C/C(N)=C(/C#N)C(=O)COC(=O)c1ccccc1O` is higher in CPE inhibition: -3.46% for the first, 1.5% for the second.

Going from `C/C(N)=C(/C#N)C(=O)COC(=O)C(c1ccccc1)c1ccccc1` to `CCOC(=O)CC(NC(=O)C(CC)c1ccccc1)c1ccccc1Cl` (stereo not given), the CPE inhibition rises from 0.91% to 3.39%.

Going from `[O-]/[N+](=C/c1ccco1)c1ccccc1` to `COc1cccc(NC(=O)c2ccccc2C(F)(F)F)c1`, the CPE inhibition falls from 2.24% to 1.62%.

First: O=C(c1ccc(Cl)c(S(=O)(=O)N2CCOCC2)c1)N1CCOCC1
Second: Nc1nc(SCC(=O)Nc2cc(S(=O)(=O)N3CCOCC3)ccc2Cl)n[nH]1
The CPE inhibition of the first is lower: -0.1% for the first, 0.46% for the second.

Compared with `CCCCOC(=O)c1ccc(NC(=O)c2ccc(F)cc2F)cc1`, `COC(=O)c1ccc(NC(=O)c2ccccc2-c2ccccc2C(=O)O)cc1` is lower in CPE inhibition: 3.03% for the first, 0.77% for the second.

Going from `CCOC(=O)c1sc(NC(=O)Cc2ccc(F)cc2)nc1C` to `COc1ccc(C(=O)/C=C/NCc2ccc(F)cc2)cc1OC`, the CPE inhibition falls from 17.9% to 4.99%.

First: NC(=O)CCN1CCN(Cc2nc(C(c3ccccc3)c3ccccc3)no2)CC1
Second: O=c1[nH]c(C2CCCN(S(=O)(=O)c3ccccc3)C2)nc2c1nnn2Cc1ccccc1F (stereo not given)
The CPE inhibition of the first is lower: -0.36% for the first, 3.4% for the second.

Going from `O=S(=O)(Nc1nc2ccccc2s1)c1cnc(Cl)c(Br)c1` to `CCN(c1ccccc1)S(=O)(=O)c1ccc(Cl)c(NC(=O)CSc2nnc(C)s2)c1`, the CPE inhibition rises from 0.69% to 17.6%.

Compared with `O=c1[nH]c(C2CCCN(S(=O)(=O)c3ccccc3)C2)nc2c1nnn2Cc1cccc(Cl)c1` (stereo not given), `Cc1ccc(Cn2nnc3c(=O)[nH]c(C4CCCN(S(=O)(=O)c5ccccc5)C4)nc32)cc1` (stereo not given) is lower in CPE inhibition: 43% for the first, 13% for the second.

First: COC(=O)c1ccc(Cn2nnc3c(=O)[nH]c(C4CCCN(S(=O)(=O)c5ccccc5Cl)C4)nc32)cc1 (stereo not given)
Second: COC(=O)c1ccccc1S(=O)(=O)N1CCCC(c2nc3c(nnn3Cc3ccc(C)cc3)c(=O)[nH]2)C1 (stereo not given)
The CPE inhibition of the first is lower: 2.61% for the first, 10.4% for the second.

Going from `O=c1[nH]c(C2CCCN(S(=O)(=O)c3ccccc3)C2)nc2c1nnn2Cc1ccc2c(c1)OCCO2` (stereo not given) to `Cc1ccc(Cn2nnc3c(=O)[nH]c(C4CCCN(S(=O)(=O)c5ccccc5F)C4)nc32)cc1` (stereo not given), the CPE inhibition falls from 60.4% to 4.65%.

First: Cc1ccc(Cn2nnc3c(=O)[nH]c(C4CCCN(S(=O)(=O)c5ccc(F)cc5)C4)nc32)cc1 (stereo not given)
Second: O=C(Nc1ccc(F)cc1F)N1CCCC(c2nc(-c3ccc(F)cc3)no2)C1 (stereo not given)
The CPE inhibition of the first is lower: 5.93% for the first, 14.7% for the second.

First: CN1CCN(/C(=N\O)c2nonc2N)CC1
Second: CCOc1nc(Nc2ccc(OC)cc2)nc(N2CCOCC2)n1
The CPE inhibition of the first is lower: -0.46% for the first, 2.38% for the second.

Going from `O=C(CCN1C(=O)S/C(=C\C=C\c2ccccc2)C1=O)Nc1ccc(O)cc1` to `COCCN1C(=O)C(CC(=O)Nc2ccc(C(C)=O)cc2)SC1=Nc1ccccc1` (stereo not given), the CPE inhibition rises from -1.82% to 2.47%.

First: COc1ccc(N2CCN(S(=O)(=O)c3ccc(OC)c(C(=O)N4CCOCC4)c3)CC2)cc1
Second: COc1ccccc1C(=O)C1CCCN(C(=O)c2ccccn2)C1 (stereo not given)
The CPE inhibition of the first is lower: 0.25% for the first, 2.51% for the second.

Compared with `O=C(Nc1cccc(Cl)c1)Nc1nnc(CC2=CCCCC2)s1`, `COc1cc2c(cc1NC(=O)Nc1ccc(C)cc1)oc1ccccc12` is higher in CPE inhibition: 5.11% for the first, 33% for the second.

Going from `COCCN1C(=O)C(CC(=O)Nc2ccc(C(=O)O)cc2)SC1=Nc1ccccc1` (stereo not given) to `CC(=O)c1ccc(C(=O)NC2CCCN(Cc3ccccc3F)C2)cc1` (stereo not given), the CPE inhibition falls from 1.29% to -0.91%.

First: COc1ccc(OCc2n[nH]c(=S)n2Cc2ccco2)cc1
Second: CCOc1ccc(C(C(=O)NC2CCCC2)N(CCOC)C(=O)CNC(=O)c2ccco2)cc1 (stereo not given)
The CPE inhibition of the first is higher: 2.67% for the first, 0.14% for the second.

Going from `Cc1ccc(C2C3=C(CCCC3=O)N=C3c4ccccc4C(=O)C32)cc1` (stereo not given) to `O=C1CCCC2=C1C(c1ccc(Cl)cc1)C1C(=O)c3ccccc3C1=N2` (stereo not given), the CPE inhibition rises from 11.5% to 58.3%.

First: Cc1ccc(C)c(S(=O)(=O)N2CCCOC2CNC(=O)C(=O)NCc2cccs2)c1 (stereo not given)
Second: CCS(=O)(=O)Nc1ccc(C2=NN(S(=O)(=O)CC)C(c3cccs3)C2)cc1 (stereo not given)
The CPE inhibition of the first is lower: 1.48% for the first, 2.5% for the second.

First: CCN(CC)c1ccc(CN(C(=O)c2cccs2)C2CCS(=O)(=O)C2)cc1 (stereo not given)
Second: COc1ccc(C(=O)OCC(=O)N(C)C2CCS(=O)(=O)C2)cc1Br (stereo not given)
The CPE inhibition of the first is lower: 1.38% for the first, 1.57% for the second.

Compared with `COCCCNC(=O)CN(c1cc(Cl)ccc1OC)S(C)(=O)=O`, `CCC(C)NCC(=O)Nc1cc(S(=O)(=O)N(CC)c2ccccc2)ccc1Cl` (stereo not given) is higher in CPE inhibition: 0.7% for the first, 10.6% for the second.

Compared with `C=CCNC(=O)c1ccc(-c2nc(-c3ccc(Cl)cc3Cl)cs2)cc1`, `CCN(c1ccccc1)S(=O)(=O)c1ccc(Cl)c(NC(=O)CSc2nncs2)c1` is higher in CPE inhibition: 3.05% for the first, 14.1% for the second.

Compared with `CS(=O)(=O)c1ccc(Cl)c(NC(=O)CSc2n[nH]c(N)n2)c1`, `CCN(c1ccccc1)S(=O)(=O)c1ccc(Cl)c(NC(=O)CSc2nncn2C)c1` is higher in CPE inhibition: -0.18% for the first, 4.02% for the second.

Compared with `Cc1[nH]c2c(Cl)cccc2c(=O)c1CN1CCCCCC1`, `Cc1nc(N)nc(N/N=C/c2c(F)cccc2Cl)n1` is higher in CPE inhibition: -1.59% for the first, 0.02% for the second.

First: O=C1CS/C(=N/N=C\c2ccn[nH]2)N1
Second: Cc1c(C(=O)O)cccc1-c1ccc(/C=N/n2cnnc2)o1
The CPE inhibition of the first is higher: 6.91% for the first, 0.79% for the second.
